In the antibiotic and cytotoxicity screens of Wong et al. (2023):
About 3,300 (8.5%) of roughly 39,000 compounds were called active. Shown is part of a subset that was picked to be rich in actives.

Tested on: HepG2
Assay: cytotoxicity call (relative viability < 0.9)
Conditions: 10 µM

SMILES	cytotoxicity call
COC(=O)c1c2oc(c1C(=O)OC)C(=O)N[C@H](Cc1ccccc1)Cn1cc(nn1)CNC(=O)[C@@H](Cc1ccccc1)NC(=O)N[C@@H](COC(=O)NCCCCCC(=O)NO)CC2	inactive
Cc1ccc(S(=O)(=O)N2C[C@H](O)COC[C@@H]3O[C@H](CC(=O)NCCCN(C)C)CC[C@H]32)cc1	inactive
COCC(=O)N1CC[C@]2(CC1)CN([C@H](CO)c1c2c2ccc(cc2n1C)OC)C(=O)Cc1ccccc1	active
COc1ccc(NC(=O)Nc2ccc3c(c2)C(=O)N([C@@H](C)CO)C[C@H](C)[C@@H](CN(C)S(=O)(=O)c2ccc(Cl)cc2)OCCCC[C@@H](C)O3)cc1	inactive
C[C@@H]1CN([C@@H](C)CO)C(=O)c2cc(NS(=O)(=O)c3ccc(F)cc3)ccc2O[C@@H](C)CCCCO[C@H]1CN(C)S(=O)(=O)c1ccc(Cl)cc1	inactive
C[C@H](CO)N1C[C@H](C)[C@H](CN(C)C(=O)Nc2ccc(C(F)(F)F)cc2)Oc2ncc(-c3ccc(C#N)cc3)cc2C1=O	inactive
C[C@H](CO)N1C[C@H](C)[C@@H](CN(C)S(=O)(=O)c2ccc(F)cc2)OCCCC[C@H](C)Oc2ccc(NC(=O)Nc3ccc(C(F)(F)F)cc3)cc2C1=O	inactive
C[C@@H]1CCCCO[C@H](CN(C)CC2CCCCC2)[C@@H](C)CN([C@H](C)CO)C(=O)c2cc(NS(=O)(=O)c3ccc(Cl)cc3)ccc2O1	inactive
Cc1noc(C)c1NC(=O)Nc1ccc2c(c1)C(=O)N([C@H](C)CO)C[C@@H](C)[C@@H](CN(C)C(=O)C1CCCCC1)OCCCC[C@H](C)O2	inactive
C[C@H]1CN([C@@H](C)CO)C(=O)c2cc(NC(=O)Cc3ccccc3)ccc2O[C@H]1CN(C)Cc1ccc(Oc2ccccc2)cc1	inactive
CCN(CC)CCCCNc1ncc2cc(-c3cc(OC)cc(OC)c3)c(NC(=O)NC(C)(C)C)nc2n1	active
Cc1noc(C)c1S(=O)(=O)N(C)C[C@@H]1Oc2ccc(NC(=O)NC3CCCCC3)cc2CC(=O)N([C@@H](C)CO)C[C@H]1C	inactive
COc1ccc(CN(C)C[C@H]2Oc3ccc(NC(=O)Cn4cnnn4)cc3CC(=O)N([C@H](C)CO)C[C@H]2C)cc1	inactive
C[C@@H]1CN([C@H](C)CO)C(=O)c2cc(NS(=O)(=O)c3ccccc3)ccc2O[C@@H](C)CCCCO[C@H]1CN(C)C(=O)Nc1ccccc1	inactive
C[C@@H]1CCCCO[C@H](CN(C)C(=O)Nc2cccc3ccccc23)[C@H](C)CN([C@@H](C)CO)C(=O)c2cc(NC(=O)Nc3ccc(C(F)(F)F)cc3)ccc2O1	active
C[C@@H]1CN([C@H](C)CO)C(=O)c2cccc(NC(=O)C3CCCCC3)c2O[C@@H]1CN(C)Cc1ccc(Oc2ccccc2)cc1	inactive
C[C@@H]1CN([C@@H](C)CO)C(=O)c2cc(NC(=O)NC3CCCCC3)ccc2O[C@@H](C)CCCCO[C@H]1CN(C)C(=O)Nc1ccc2c(c1)OCO2	active
COc1ccc([C@@H]([C@H](Cc2ccccc2)OC(C)=O)N2C[C@H]3C(=NO[C@@H]3[C@@H](OC(C)=O)c3ccccc3)[C@@H]2Cc2ccccc2)cc1	inactive
C[C@@H]1CN([C@H](C)CO)C(=O)c2cc(C#CC3(O)CCCC3)cnc2O[C@H]1CN(C)S(=O)(=O)c1ccccc1	inactive
CC(C)NC(=O)Nc1ccc2c(c1)C(=O)N([C@@H](C)CO)C[C@H](C)[C@@H](CN(C)Cc1ccc(C(F)(F)F)cc1)OCCCC[C@H](C)O2	active
C[C@@H](O)C#Cc1cnc2c(c1)C(=O)N([C@@H](C)CO)C[C@H](C)[C@@H](CN(C)C(=O)CN1CCOCC1)O2	inactive
Cc1cc(=O)oc2cc(O[C@H]3O[C@@H](CO)[C@@H](O)[C@@H](O)[C@@H]3O)ccc12	inactive

SMILES	cytotoxicity call
C[C@H]1CN([C@@H](C)CO)C(=O)c2cccc(NC(=O)c3ccncc3)c2O[C@H]1CN(C)Cc1ccncc1	inactive
C[C@@H]1CN([C@@H](C)CO)C(=O)c2cc(NC(=O)Cc3cn(C)c4ccccc34)ccc2O[C@H]1CN(C)Cc1ccc(Cl)c(Cl)c1	active
NCc1ccc(-c2ccc(Br)cc2)cc1	inactive
N[C@@H](Cc1cc(I)c(Oc2ccc(O)c(I)c2)c(I)c1)C(=O)O	inactive
CO[C@H]1CN(C)C(=O)c2cc(NC(=O)NC3CCCCC3)ccc2OC[C@@H](C)N(CCc2ccccc2)C[C@@H]1C	inactive
Cc1noc(C)c1NC(=O)N(C)C[C@@H]1Oc2ccc(NC(=O)Nc3ccc(C(F)(F)F)cc3)cc2CC(=O)N([C@H](C)CO)C[C@@H]1C	inactive
C[C@@]1(O)N(CC(=O)O)C(=O)OC12CCCCC2	inactive
O=C(C[C@@H]1CC[C@@H]2[C@H](COC[C@H](O)CN2Cc2cccc(C(F)(F)F)c2)O1)NCCc1ccncc1	inactive
NC(=O)NC(=O)C[C@H]1Nc2ccccc2NC1=O	inactive
CCCC#Cc1ccc2c(c1)O[C@H](CN(C)S(=O)(=O)c1cccc(OC)c1)[C@H](C)CN([C@@H](C)CO)S2(=O)=O	inactive
C[C@H]1COC(=O)[C@@H](Cc2ccc(F)cc2)CCC=CC[C@@H](CC(=O)N[C@@H](CO)Cc2ccccc2)C(=O)N1	inactive
COc1ccc(CN(C)C[C@@H]2OCCCC[C@@H](C)Oc3ccc(NC(=O)Nc4cccc5ccccc45)cc3C(=O)N([C@H](C)CO)C[C@@H]2C)cc1	inactive
C[C@H](CO)N1C[C@H](C)[C@@H](CN(C)Cc2ccc(C(F)(F)F)cc2)Oc2ccc(NC(=O)Nc3ccc(F)cc3)cc2C1=O	active
C[C@H](CO)N1C[C@H](C)[C@H](CN(C)Cc2ccccc2)Oc2ccc(NC(=O)CCCN(C)C)cc2C1=O	inactive
C[C@H]1CN([C@@H](C)CO)C(=O)c2cc(C#Cc3ccncc3)cnc2O[C@H]1CN(C)C(=O)c1ccccc1F	inactive
C[C@@H]1CN([C@@H](C)CO)C(=O)c2cccc(NS(=O)(=O)c3cccs3)c2O[C@H]1CN(C)Cc1ccc(-c2ccccc2)cc1	inactive
CO[C@H]1O[C@H](CO)[C@@H](OC(=O)Nc2ccccc2-c2ccccc2)[C@H](OC(=O)Nc2ccccc2-c2ccccc2)[C@@H]1OC(=O)Nc1ccccc1-c1ccccc1	inactive
Cc1ccc(S(=O)(=O)N(C)C[C@H]2Oc3ncc(C#CCC(C)C)cc3C(=O)N([C@@H](C)CO)C[C@H]2C)cc1	active
C[C@@H]1CN([C@@H](C)CO)C(=O)c2cc(NC(=O)C3CC3)ccc2O[C@@H]1CN(C)S(=O)(=O)c1cn(C)cn1	inactive
C[C@H](CO)N1C[C@H](C)[C@H](CN(C)C(=O)CN(C)C)Oc2cc(-c3ccc(C#N)cc3)ccc2S1(=O)=O	inactive
O=C(C[C@@H]1CC[C@H]2[C@@H](COC[C@@H](O)CN2S(=O)(=O)c2ccc(Cl)cc2)O1)N[C@@H]1CCN(Cc2ccccc2)C1	inactive
C[C@@H]1CCCCO[C@H](CN(C)C(=O)Nc2ccc3c(c2)OCO3)[C@H](C)CN([C@@H](C)CO)C(=O)c2cc(NC(=O)c3ccncc3)ccc2O1	inactive

SMILES	cytotoxicity call
COc1ccc(S(=O)(=O)Nc2ccc3c(c2)C(=O)N([C@@H](C)CO)C[C@H](C)[C@@H](CN(C)C(=O)Nc2ccc(C(F)(F)F)cc2)OCCCC[C@@H](C)O3)cc1	active
C[C@@H]1CN([C@H](C)CO)C(=O)CCCn2nncc2CO[C@@H]1CN(C)S(=O)(=O)c1ccc(-c2ccccc2)cc1	inactive
Cn1cccc1CNCCCN1CCOCC1	inactive
C[C@H]1CN([C@@H](C)CO)C(=O)c2cc(C#Cc3cccnc3)cnc2O[C@@H]1CN(C)S(=O)(=O)c1ccccc1F	inactive
COc1ccc2c3c([nH]c2c1)[C@@H](CO)N(C[C@]13CN(Cc2ccccc2)C1)S(=O)(=O)c1cn(cn1)C	inactive
O=C(Nc1cccc2cccnc12)[C@@H]1[C@H](c2ccc(C(F)(F)F)cc2)CC(=O)N1C(=O)OCc1ccccc1	inactive
O=C(Nc1cc(C(F)(F)F)cc(C(F)(F)F)c1)Nc1cnn(-c2ccc([N+](=O)[O-])cc2)c1C(F)(F)F	active
C[C@@H]1CCCCO[C@H](CN(C)Cc2ccc3c(c2)OCO3)[C@H](C)CN([C@@H](C)CO)C(=O)c2cc(NC(=O)Cc3ccccc3)ccc2O1	inactive
COc1ccc(C=CC(=O)c2ccccc2)cc1	active
CCOC(=O)[C@H]1C/C=C/C[C@H](C(=O)OCC)C(=O)O[C@H]2[C@@H](OC)O[C@H](CO)[C@@H](OC(=O)Nc3ccc(Br)cc3)[C@@H]2OC1=O	active
CC(=O)c1ccccc1OC[C@@H](O)CN(CCO)CCO	inactive
C[C@@H]1CN([C@H](C)CO)C(=O)c2cccc(NC(=O)c3nc4ccccc4s3)c2O[C@@H]1CN(C)CC1CCCCC1	inactive
C[C@H](CO)N1C[C@H](C)[C@H](CN(C)Cc2ccc(-c3ccccc3)cc2)Oc2ccc(NC(=O)CCCCCC(=O)Nc3ccccc3N)cc2CC1=O	active
C[C@H]1CN([C@@H](C)CO)C(=O)c2cccc(NC(=O)c3ccc(-c4nccs4)cc3)c2O[C@H]1CN(C)Cc1ccc(-c2ccccc2)cc1	inactive
COCC(=O)N(C)C[C@H]1Oc2cc(C#CCN(C)C)ccc2S(=O)(=O)N([C@@H](C)CO)C[C@@H]1C	inactive
COc1ccc(S(=O)(=O)Nc2ccc3c(c2)C(=O)N([C@@H](C)CO)C[C@@H](C)[C@H](CN(C)Cc2ccc(Oc4ccccc4)cc2)O3)cc1	active
C[C@@H]1CN([C@@H](C)CO)C(=O)c2cc(NS(=O)(=O)c3ccccc3)ccc2O[C@@H](C)CCCCO[C@@H]1CN(C)C(=O)Nc1ccc(C(F)(F)F)cc1	inactive
C[C@@H]1CN([C@@H](C)CO)C(=O)c2cc(NC(=O)NC3CCCCC3)ccc2O[C@@H]1CN(C)S(C)(=O)=O	inactive
COc1ccccc1S(=O)(=O)N[C@H]1CC[C@H](CCNC(=O)C2CC2)O[C@@H]1CO	inactive
C[C@@H]1CCCCO[C@@H](CN(C)C(=O)NC2CCCCC2)[C@@H](C)CN([C@@H](C)CO)C(=O)c2cc(NC(=O)Nc3ccc4c(c3)OCO4)ccc2O1	inactive
C[C@@H]1CCCCO[C@@H](CN(C)S(=O)(=O)c2ccc(Cl)cc2)[C@H](C)CN([C@@H](C)CO)C(=O)c2cc(NC(=O)NC3CCCCC3)ccc2O1	inactive
